# Source: PubChem (several laboratories)
# CYP2C9 inh: blockers of cytochrome P450 2C9 activity – biochemical, luminescence, ADME assay, primary screen; P11712; CYP2C9 Supersomes, luciferin-H conversion; inhibition, % at 5 µM; actives 20% (n = 96,000);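 active = blocking of liver enzyme CYP2C9 beyond about 50% at 5 µM, limit read from the data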
# CYP2C19 inh: blockers of cytochrome P450 2C19 activity – biochemical, luminescence, ADME assay, primary screen. P33261. CYP2C19 Supersomes, luciferin-H EGE luminescence, 30 min. inhibition, % at 5 µM. actives 21% (n = 96,000). AID 778, 2007;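 active = CYP2C19 inhibition above a set limit at 5 µM in the primary screen, cut at about 50% in these data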;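 note: plate controls were negative control wells for no effect and 2.5 mM tranylcypromine positive control for full effect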
# PostGolgi yeast: phenotypic screen on post-Golgi transport, primary screen; post-Golgi transport phenotypic cell assay; inhibition, % at 10 µM; actives 0.9% (n = 98,000); AID 739, 2007;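 note: yeast cells grown in 1536-well plates; yeast grown about 18 h at 30C before absorbance read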
# CYP2C9 act: human CYP2C9 activators, primary screen, biochemical, luminescence. Cytochrome P450 2C9 (Homo sapiens), P11712. recombinant CYP2C9, luciferin-H conversion; stronger effect = higher value; factor 1 = untreated enzyme, 0 = blocked. activation factor at 5 µM. actives 1.4% (n = 96,000);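 active = activation factor of 2 or more for CYP2C9 at a 5 µM dose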;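 note: 0 = sulfaphenazole-blocked wells and 1 = vehicle-only wells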
# PostGolgi ctrl: growth inhibition of yeast control strain, primary screen, counter-screen for post-Golgi transport modulator project | efflux-deficient yeast background strain, growth absorbance A615, 16 h | AID 738, 2007 | inhibition, % at 10 µM | actives 5% (n = 98,000)
# CYP2C19 act: human CYP2C19 activators, primary screen, biochemical, luminescence; Cytochrome P450 2C19 (Homo sapiens), P33261; 96,000 tested, under 10 active; recombinant CYP2C19, luciferin-H EGE luminescence; stronger effect = higher value; 0 = fully inhibited enzyme, 1 = untreated enzyme; activation factor at 5 µM;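 active = activation factor of at least 2 at 5 µM in the primary screen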;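 note: 0 = wells with 2.5 mM tranylcypromine and 1 = vehicle-only wells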
# Active calls of the source: *; x = no result shown. Hits are enriched below; roughly 32% of the tested compounds scored in any of these assays. Cut-off read from the data, not from the text of the source, unless noted: active = inhibition above about 30%; inactive = the rest.
SMILES,CYP2C9 inh,CYP2C19 inh,PostGolgi yeast,CYP2C9 act,PostGolgi ctrl,CYP2C19 act
CCc1cc2c(NCc3ccco3)ncnc2s1,41,50*,-9,0.6,10,0.5
CCN1CCN(C(=S)Nc2ccc(Cl)cc2)CC1,5,19,-5,1,3,0.8
CCNC(=O)Cc1ccc(NS(=O)(=O)c2ccc(F)cc2)cc1,53*,27,11,0.5,-17,0.7
O=C(Nc1cc(C(F)(F)F)ccc1F)C1CCCC1,-14,1,-3,1.1,-3,1
CC(C)(C)NS(=O)(=O)c1cccc(S(=O)(=O)c2cccc(S(=O)(=O)NC(C)(C)C)c2)c1,x,x,-5,x,3,x
O=C(O)C1CCCCN1S(=O)(=O)c1ccccc1 (stereo not drawn),28,1,-2,0.7,-6,1
CCOC(=O)C1CCN(Cc2nc(-c3ccc(OC)c(OC)c3)no2)CC1,-10,-16,-16,1.1,3,1.2
CCOC(=O)/C(C#N)=C1/SC(CC)C(=O)N1c1ccc(Br)cc1 (stereo not drawn),41,78*,2,0.6,8,0.2
Cc1ccc(-n2nc3c(c2NC(=O)c2ccc(Br)o2)CSC3)c(C)c1,67*,19,15,0.3,9,0.8
COc1ccc(C)cc1NS(=O)(=O)c1ccc(Br)s1,30,98*,-4,0.7,28,0
Cc1ccc(O)c(C2=NCCNC(C(F)(F)C(F)F)=C2)c1,34,33,-1,0.7,12,0.7
COc1ccc(C2C(C(N)=O)=C(C)Nc3nc(-c4ccccc4Cl)nn32)c(OC)c1 (stereo not drawn),3,24,-6,1,17,0.8
Cc1c(C(=O)N2CCCC2)sc(NC(=O)c2cccc(Cl)c2)c1C#N,31,-12,-6,0.7,17,1.1
Cc1c(C(=O)NCc2ccc3c(c2)OCO3)oc2ccc(S(=O)(=O)N3CCCCCC3)cc12,68*,24,-11,0.3,11,0.8
Cn1c(=O)c2c(nc(SCc3cc4c(cc3Cl)OCO4)n2C)n(C)c1=O,-10,14,x,1.1,x,0.9
CCCCCCNS(=O)(=O)c1ccc(Cl)s1,86*,98*,-20,0.1,27,0
Clc1ccc(Br)cc1-c1nc(-c2ccncc2)no1,50*,89*,5,0.5,3,0.1
COc1ccc(OC)c(N(CC(=O)Nc2cccnc2)S(=O)(=O)c2ccccc2)c1,98*,98*,3,0,8,0
CCOC(=O)N1CCN(C(=O)c2ccc(CS(=O)(=O)c3c(Cl)cccc3Cl)o2)CC1,2,-5,3,1,7,1
COc1ccc(C(=O)CSc2nnc(-c3ccccn3)n2Cc2ccco2)cc1,66*,29,2,0.3,35*,0.7
COCCn1nnnc1C(c1ccccn1)N1CCN(c2cc(C)ccc2C)CC1 (stereo not drawn),70*,83*,-6,0.3,-2,0.2
Cc1cc(C)c(S(=O)(=O)c2ccccc2C)c(Cl)n1,-256,66*,17,3.6*,2,0.3
Cc1ccc2occ(CN3CCN(Cc4ccccc4)CC3)c(=O)c2c1,-18,13,0,1.2,0,0.9
COCC(=O)Nc1nnc(CCc2ccccc2)s1,6,21,-4,0.9,11,0.8
Cc1ccc(N=Nc2c(C)[nH][nH]c2=O)c(C)c1,27,30,0,0.7,14,0.7
COCCCN(C(=O)Nc1ccccc1)C(C)c1ccncc1 (stereo not drawn),60*,77*,1,0.4,5,0.2
COc1ccc(C2=CC(c3ccc(OC)c(OC)c3)n3nnnc3N2)c(OC)c1 (stereo not drawn),97*,90*,-2,0,6,0.1
CCOC(=O)C1CCCN(c2nc3ccccc3nc2C(C#N)C(=O)NCc2ccccc2)C1 (stereo not drawn),62*,28,-5,0.4,5,0.7
